Reference: PubChem BioAssay AID2546 (National Center for Advancing Translational Sciences (NCATS), 2010)
Out of some 310,000 compounds screened, about 11,000 (3.5%) were called active. Roughly 8% stayed inconclusive and do not appear here. The entries come from a sample that favours actives as a whole. Where a call stands in place of a potency, no number is given. A number with no mark means an inactive call. Calls follow the shape of the dose curve; as a rule, active = well fitted inhibition curve with a large enough effect; inconclusive = small, poorly fitted or top-dose-only effect, or effect the other way; inactive = flat fitted curve, though single readings scatter.

Assay: VP16 counterscreen qHTS for inhibitors of ROR gamma transcriptional activity;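 also: Gal4-VP16 expression switched on by copper sulfate through the metallothionein promoter; nearly all actives have a fitted effect of over 50% in size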
Conditions: Drosophila S2 Gal4-VP16 UAS-luciferase, luminescence, 20 h; series mostly up to 53.6 µM
Description: NIH Molecular Libraries Probe Production Network [MLPCN]
NIH Chemical Genomics Center [NCGC]
Assay Provider: Dan Littman, New York University
The retinoic acid-related orphan receptor (ROR) gamma is a transcription factor that has a central role in the differentiation of Th17 cells, a subset of T helper cells that secrete the inflammatory cytokines IL-17, IL-17F, and IL-22. Th17 cells have been implicated in graft versus host disease, autoimmune disease and asthma. ROR gamma is induced in naive T helper cells in the presence of TGF-beta combined with IL-6, IL-21, or IL-23, and thereafter directs the expression of the Th17 lineage cytokines. To identify nonspecific inhibitors, a Drosophila Schneider cell line was stably transfected with two vectors: a gene expressing a fusion of the Gal4 DNA binding domain and VP16 transactivation domain under the control of the metallothionine promoter and a Photinus luciferase reporter regulated by the Gal4 binding site enhancer, UAS. […] Small molecule inhibitors that inhibit components common to the RORgt and VP16 assays, such as the Gal4 DNA binding domain or the UAS luciferase reporter, will be active in both assays and thus scored as nonspecific.
For screening, 600 cells in 4 uL/well were dispensed into white solid 1536-well plates (Grenier) using a solenoid-based dispenser. Following transfer of 23 nL compound or DMSO vehicle by a pin tool, the plates were incubated 1 hr at ambient temperature, and 1 uL/well copper sulfate (700 uM final concentration) was added. The plates were centrifuged 15 s at 1000 RPM and incubated 20 hr at ambient temperature. After addition of 1.5 uL Photinus luciferase detection reagent, the plates were incubated 10 min at ambient temperature and then read by a ViewLux (Perkin Elmer) to detect luminescence.
Potency is read from the fitted curve at half-maximal effect.

| Compound | Potency | activity, negative = inhibition |
| --- | --- | --- |
| CC(=O)Nc1cccc(OCC(=O)/C=C2\N(C)c3ccccc3C2(C)C)c1 | 3.16 µM (active) | – |
| CCCN1CCn2c3c(c4cc(Br)ccc42)CCCC31 (stereo not drawn) | inactive | – |
| C[C@]12CC[C@@H]3c4ccc(O)cc4C[C@@H](CCCCCCCCCS(=O)CCCC(F)(F)C(F)(F)F)C3[C@@H]1CC[C@@H]2O (stereo partly drawn) | inactive | – |
| CN(C(=O)COC(=O)c1nc(Cl)ccc1Cl)C1CCS(=O)(=O)C1 (stereo not drawn) | inactive | – |
| Cc1cc(/C=N/Nc2ccc([N+](=O)[O-])cn2)c(C)n1-c1cccc(C(=O)O)c1 | inactive | – |
| COc1ccc(S(=O)(=O)Nc2ccc3oc(C)c(C(C)=O)c3c2)cc1 | 11.2 µM (active) | – |
| C=CC(=O)c1ccc2ccccc2c1 | 0.708 µM (active) | – |
| NS(=O)(=O)c1ccccc1NC(=O)c1c(O)c2ccccc2[nH]c1=O | inactive | – |
| COC(=O)c1ccc(Nc2ncnc3sccc23)cc1 | inactive | – |
| Cc1ccc(-c2csc(-c3c[nH]c4ccccc34)n2)cc1 | inactive | – |
| O=C(Cc1cccs1)N/N=C/c1ccc(OCc2ccccc2)cc1 | inactive | – |
| Cc1cccc(/C(N)=N/OC(=O)c2ccccc2Cl)c1 | 5.01 µM (active) | – |
| O=C(Cc1c(Cl)cccc1Cl)NC1CC1 | inactive | – |
| O=C(NC(=S)N1CCCCC1c1cccnc1)c1ccccc1 (stereo not drawn) | 4.47 µM (active) | – |
| O=C(NCCc1ccccc1)c1ccc2c(c1)N(Cc1ccccc1)CCS2 | inactive | – |
| O=C(CN(C(=O)CCC(=O)Nc1nccs1)c1ccc(F)cc1)NCc1ccc2c(c1)OCO2 | inactive | – |
| Cc1ccc(NC(=O)CSCC(=O)NC2CCCCC2)cc1 | inactive | – |
| NCCCCCC(=O)N/N=C/c1ccc2nccnc2c1 | inactive | – |
| O=C(Nc1cccc(F)c1)NC1CCCCCCC1 | inactive | – |
| COc1cc(C(=O)NC2CCN(Cc3ccccc3)CC2)cc(Cl)c1OC(C)C | inactive | – |
| CCOC(=O)c1ccc(NC(=O)c2nc[nH]c2C(=O)NCc2ccccc2)cc1 | 5.62 µM (active) | – |
| C/C(=N\OCC(=O)O)c1ccc(Cl)cc1 | inactive | – |
| CCOc1ccccc1/C=N/NC(=O)CNC(=O)COc1ccccc1 | inactive | – |

| Compound | Potency | activity, negative = inhibition |
| --- | --- | --- |
| CC1CCCN(CCCNC(=O)CN2C(=O)COc3ccc(S(=O)(=O)N4CCOCC4)cc32)C1 (stereo not drawn) | inactive | – |
| CC(Oc1cccc(Cl)c1)C(=O)NC1CC(C)(C)NC(C)(C)C1 (stereo not drawn) | inactive | – |
| COc1ccc(CCn2ccc(O)c(Cc3ccc(Cl)cc3Cl)c2=O)cc1OC | – | 7.07% [at 10 µM] |
| COc1c(O)cc2oc(-c3ccc(O)c(O)c3)cc(=O)c2c1O | inactive | – |
| O=c1c2ccccc2nc2n1C(CSCc1cccc(C(F)(F)F)c1)CS2 (stereo not drawn) | 7.94 µM (active) | – |
| O=C(NCCc1ccc(Cl)cc1)c1cccc(N2CCCC2=O)c1 | inactive | – |
| CC(C)n1c(-c2ccncc2)n[nH]c1=S | inactive | – |
| CCOc1ccccc1N=C1NC(=O)CS1 | inactive | – |
| COc1ccc(OC)c(C(=O)CSc2nnc(-c3cccs3)o2)c1 | 15.8 µM (active) | – |
| O=C(O)c1ccccc1CSc1nc2ccccc2s1 | inactive | – |
| O=C(c1ccco1)N(Cc1nc2ccccc2c(=O)[nH]1)C1CCCC1 | 8.91 µM (active) | – |
| COc1ccc(OCc2cn3c(C)cc(C)nc3n2)cc1 | inactive | – |
| CCOC(CNC(=O)C1CCN(S(=O)(=O)c2ccc3nc4c(c(C(=O)O)c3c2)CC(C)CC4)CC1)OCC (stereo not drawn) | inactive | – |
| O=C(CSc1ccc(-c2ccc(Br)cc2)nn1)NCC1CCCO1 (stereo not drawn) | inactive | – |
| Oc1c(C=Nc2cccc3nsnc23)ccc2ccccc12 | inactive | – |
| CC(C)c1cc(C(=O)N/N=C/C(Br)=C/c2ccccc2)n[nH]1 | inactive | – |
| Nc1nonc1-n1nnc(C(=O)N/N=C/c2c[nH]c3ccccc23)c1-c1ccccc1 | inactive | – |
| COCCCNC(=O)Cc1ccc(-n2c(C)nc3cccnc32)cc1 | inactive | – |
| CC(C)c1ccc(/C=C/C(=O)NNC(=O)c2cccnc2)cc1 | inactive | – |
| COc1cccc(NC(=S)NCCCN2CCOCC2)c1 | inactive | – |
| Cc1ccc(NC(=S)NCc2ccccc2Cl)c(C)c1 | 5.01 µM (active) | – |
| CC(Oc1ccccc1[N+](=O)[O-])C(=O)N/N=C/c1ccoc1 (stereo not drawn) | inactive | – |
| CN(C)c1ccc(-n2cccc2/C=C2/SC(=Nc3ccc(F)cc3)NC2=O)cc1 | inactive | – |

| Compound | Potency | activity, negative = inhibition |
| --- | --- | --- |
| CCc1ccc(N(CC(=O)NCc2cccnc2)S(=O)(=O)c2ccccc2)cc1 | 14.1 µM (active) | – |
| O=S(=O)(Nc1cccc(-n2cnnn2)c1)c1cnc(Cl)c(Cl)c1 | inactive | – |
| COCCNc1ccc(-c2n[nH]c(=O)c3ccccc23)cc1[N+](=O)[O-] | inactive | – |
| COc1cccc(CNS(=O)(=O)c2ccc3c(c2)CC(C)N3C(C)=O)c1 (stereo not drawn) | inactive | – |
| COCCN(C(=O)CCC(=O)Nc1nccs1)C(C(=O)NCCC(C)C)c1ccc(F)cc1 (stereo not drawn) | 3.55 µM (active) | – |
| COc1ccc(OC)c(NC(=O)CN(C)CCOc2ccc(Br)cc2)c1 | inactive | – |
| COc1ccc(C(=O)Nc2ccccc2C(=O)N/N=C/c2ccccc2OC)cc1 | 12.6 µM (active) | – |
| CCOC(=O)C1(CCOC)CCN(Cc2cc3ccccc3s2)CC1 | inactive | – |
| CCCOc1ccc(-c2nc(N)n[nH]2)cc1 | inactive | – |
| Cc1ccc(S(=O)(=O)N(CC(O)CN2CCCCC2)c2cccc([N+](=O)[O-])c2)cc1 (stereo not drawn) | inactive | – |
| O=C(O)CN1c2cccc3cccc(c23)S1(=O)=O | inactive | – |
| C/C(=N\Nc1ncc(Cl)cc1Cl)c1ccc(S(=O)(=O)NCc2ccco2)cc1 | 3.16 µM (active) | – |
| CC(=O)Cc1nsc(NC(=O)c2ccc(COc3ccc(C)cc3)o2)n1 | inactive | – |
| O=C(O)CCn1c(O)c(C=C2N=c3ccccc3=N2)sc1=S | 3.55 µM (active) | – |
| O=C(CCc1ccccc1)NCc1cccnc1 | inactive | – |
| Cc1ccc(Cn2ccc(NC(=O)c3cc(C(C)C)on3)n2)cc1 | inactive | – |
| O=C(c1ccccc1)c1ccc(C(=O)N2CCN(c3ccccc3)CC2)cc1 | inactive | – |
| CCSc1nc2sc3c(c2c(=O)n1-c1ccc(C)cc1)CCN(C)C3 | inactive | – |
| COc1ccc(N2CCN(S(=O)(=O)CCNC(=O)C34CC5CC(CC(C5)C3)C4)CC2)cc1 | inactive | – |
| Cc1ccc(-c2cc(C(F)(F)F)n3ncc(C(=O)N4CCCCC4c4cccnc4)c3n2)cc1 (stereo not drawn) | inactive | – |
| Cc1ccc(NS(=O)(=O)c2ccc(C)c(NC(=O)COc3ccc4ccccc4c3)c2)c(C)c1 | inactive | – |
| COc1cccc(N(CC(=O)NCCSc2ccccn2)S(C)(=O)=O)c1 | inactive | – |
